Assay outcomes as filed in PubChem.
Hits are enriched below; roughly 6.2% of the tested compounds scored in any of these assays.
HT1080-NT tox = qHTS for induction of synthetic lethality in tumor cells producing 2HG: qHTS for the HT-1080-NT fibrosarcoma cell line | HT-1080-NT fibrosarcoma viability, CellTiter-Glo ATP luminescence, 48 h | Potency, µM (top dose mostly 46.1 µM), without a hit: at the highest dose activity, negative = less viability, hits mostly cytotoxic | hit rate 1.6% among 360,000 | AID 686970, 2013;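 note: NT is the 2HG producing partner of a matched IDH1 knockdown line; 0% = DMSO-treated cells and -100% = media-only wells without cells; nearly all actives have a fitted effect of over 55% in size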
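HT-1080-NT fibrosarcoma cells (2HG-overproducing), 750 cells/well in RPMI with 5% FBS, dosed after 2 h and incubated 48 h at 37C. CellTiter-Glo luminescence normalized to DMSO and no-cell wells; concentration-response curves fitted and classed.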
ATXN2 expr inh = Primary qHTS for Inhibitors of ATXN expression; HEK-293 ATXN2-luciferase reporter, luminescence, 24 h; Potency, µM (doses to about 57 µM), for inactives: top-dose activity change, negative = inhibition, most hits filed as inhibitors; hit rate 0.72% among 360,000; note: % is set by controls: 0 for no effect and ±100 for the full control effect; nearly all actives have a fitted effect of over 55% in size
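ATXN2-luciferase reporter cells (luciferase flanked by upstream and downstream ATXN2 gene portions) were treated 24 h at 37 °C with compounds at up to 57 uM. SteadyGlo luminescence gave expression; GF-AFC fluorescence gave viability.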
KB-3-1 tox = qHTS assay for MDR1-selective chemotherapeutics: Primary screen using the parental adenocarcinoma cell KB-3-1. KB-3-1 viability, CellTiter-Glo ATP luminescence, 72 h. Potency, µM (series often up to 46.1 µM), hits mostly cytotoxic. hit rate 1.4% among 400,000; note: % is set by controls: 0 for no effect and ±100 for the full control effect; nearly all actives have a fitted effect of over 60% in size
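Cytotoxicity in the drug-sensitive parental line KB-3-1 was scored as loss of CellTiter-Glo luminescence following 72 h incubation with compound. Values come from curve fitting of normalized concentration-response data.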
KB-V1 cytotox = qHTS assay for MDR1-selective chemotherapeutics: Primary screen using the drug-selected MDR subline cells KB-V1; KB-V1 MDR cells viability, CellTiter-Glo, 72 h; Potency, µM (titrated, usually from 46.1 µM), usual class: cytotoxic; hit rate 3.4% among 400,000; AID 1347076, 2019; note: % is set by controls: 0 for no effect and ±100 for the full control effect; nearly all actives have a fitted effect of over 60% in size
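Compound-treated KB-V1 multidrug-resistant cells, 72 h, 37 degrees C; viability by CellTiter-Glo. Fitted qHTS curves give the values.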
ATXN viability = Viability Counterscreen for Primary qHTS for Inhibitors of ATXN expression. S2 cells (HEK-293 line with an ATXN2-luciferase reporter) viability, CellTiter-Fluor protease fluorescence, 24 h. Potency, µM (highest dose often 56.7 µM), usual class: cytotoxic. hit rate 0.49% among 400,000. AID 651635, 2014; note: nearly all actives have a fitted effect of over 40% in size
HT1080 IDH1KD tx = qHTS for induction of synthetic lethality in tumor cells producing 2HG: qHTS for the HT-1080-IDH1KD cell line | Potency, µM (titrated, usually from 46.1 µM), for inactives: at the highest dose activity, negative = toxicity, usual class: cytotoxic | hit rate 2% among 360,000 | HT-1080 IDH1 knockdown viability, ATP luminescence, 48 h | AID 686971, 2013;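 note: 0% = DMSO wells and -100% = cell-free medium wells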
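Using the IDH1-knockdown HT-1080 line run in the same batch and compound series as the NT line, viability after 48 h at 37 °C was determined by CellTiter-Glo luminescence and expressed as % activity.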
* = called active by the depositor; i = inactive; ? = inconclusive; · = no result given; ! = a repeat was not active; [ ] = remark or other dose. Calls come from the whole dose curve; as a rule, active = well fitted curve in the direction sought with a large enough effect; inconclusive = small, poorly fitted or top-dose-only effect, or another doubt; inactive = no such curve, though single readings can be large; an effect the other way counts as inactive or inconclusive. Potency is the fitted concentration of half-maximal effect.

SMILES | HT1080-NT tox | ATXN2 expr inh | KB-3-1 tox | KB-V1 cytotox | ATXN viability | HT1080 IDH1KD tx
CC(=O)Nc1ccc(CNc2nc(NC(C)C)nc3cc(-c4ccccc4)sc23)cc1 | ? | 22µM* | ? | 21µM* | ? | ?
Cc1ccc(CNC(=O)CCCCn2c(=O)[nH]c3ccsc3c2=O)cc1 | 0% | · | i | i | i | 0%
OCC1OC(n2ccc3c2ncn2ncnc32)C(O)C1O (configuration not stated) | 0.58µM* | · | ? | 0.65µM* | i | 0.65µM*
O=C(Nc1ccc2nc(-c3cccnc3)[nH]c2c1)C1CCCCC1 | ? | 12% | i | i | ? | ?
C#C[C@]1(O)CC[C@H]2[C@@H]3CCC4=C(CCC(=O)C4)[C@H]3CC[C@@]21C | -21% | 4% | ? | 15µM* | i | 0%
Cc1cc2nc(C3CCN(Cc4nnnn4Cc4cccs4)CC3)[nH]c2cc1C | ? | 0% | ? | i | i | 1.3µM*
O=C(NCc1cccnc1)c1ccc([N+](=O)[O-])o1 | ? | · | i | 23µM* | ? | ?
COc1ccccc1NC(=O)CSc1nc2ccccc2c(=O)n1CCC(=O)NC1CCCCC1 | · | -3% | i | i | i | ·
O=C(/C(=C/c1ccc(Cl)cc1)c1nc2ccccc2[nH]1)c1cccs1 | 16µM* | ? | i | ? | 3.5µM* | 16µM*
Cc1cccnc1-c1cccc2c1OC(CNC(=O)C1CCCc3c1[nH]c1ccccc31)C2 (configuration not stated) | · | · | · | · | i | ·
Cc1ccccc1OCC(=O)NNC(=S)NC(=O)c1ccccc1[N+](=O)[O-] | -18% | -17% | ? | ? | i | ?
O=C(/C=C\Nc1ccc2c(c1)OCO2)c1cccs1 | ? | 13% | ? | i | ? | 6.5µM*
O=C(NCc1ccccn1)[C@@H]1CCCN1C(=O)[C@@H]1CCCN1C(=O)c1cccc(Cl)c1 | 19% | 9% | i | i | i | 19%
Cc1ccccc1CN1CCCC(C(=O)Nc2ccc(-c3ccn[nH]3)cc2)C1 (configuration not stated) | -10% | -15% | ? | 12µM* | i | ?
CCCCCCCCC(=O)N/N=C(\C)c1ccc(O)cc1O | -28% | 18µM* | i | ? | ? | ?
O=C(/C=C/c1cccs1)Nc1nncs1 | 14% | 49% | i | i | i | 9%
Cc1ccc(CN2C(=O)C3(c4ccccc42)N(c2cccc(C(F)(F)F)c2)C(=O)CS3(=O)=O)cc1 (configuration not stated) | · | -14% | i | i | i | ·
COc1ccc(CNC(=O)c2ccc(N3CCCC3)c(NC(=O)NCc3ccc(C)cc3)c2)cc1 | · | -6% | ? | i | i | ·
CCCCn1c(NCc2ccccn2)nc2ccccc21 | -4% | 20% | i | 13µM* | i | ?
O=C(N/N=C/c1ccc[nH]1)c1ccccc1O | -15% | 45% | ? | 5.2µM* | i | -11%
COCC(=O)Nc1cc(C(=O)N2CC3(C)CC2CC(C)(C)C3)c2c(c1)nc(-c1ccncc1)n2C (configuration not stated) | · | · | · | · | i | ·
C[C@@H]1CN([C@H](C)CO)C(=O)c2cc(Br)cnc2O[C@@H]1CN(C)C(=O)Nc1cccc(F)c1 | -1% | 8% | i | i | i | 3%
